Only some compounds are listed: those with a hit (about 1.2% of all), similar ones and a draw of the others.
GSH bead fluor = GSH bead compound fluorescence profile | actives 0.25% (n = 190,000) | GSH beads flow cytometry, compound fluorescence 488/530 nm; active compounds read high | fluorescence (KMESF) at 10 µM; in the data active = fluorescence above about 89;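 note: glutathione beads carrying GST-tagged Bcl family fusion proteins plus one bare bead set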
Avidin fluor = avidin bead compound fluorescence profile. Avidin beads, compound fluorescence 488/530 nm, flow cytometry; active compounds read high. actives 0.38% (n = 220,000). fluorescence (KMESF) at 10 µM; in the data active = fluorescence above about 47
RGS4-Gao reg = human RGS4-Galphao interaction regulation; P09471; AID 1415; actives 0.33% (n = 220,000); binding response (% of control), % at 10 µM; Multiplexed bead flow cytometry, RGS4-Galphao binding; actives lie on both sides; in the data active = binding response below about 49% or above about 150%; inactive = in between;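 note: fluorescent Galphao activated with aluminum fluoride binding bead-coupled RGS4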
RGS8-Gao reg = human RGS8-Galphao interaction regulation | P09471 | multiplexed bead flow cytometry, RGS8-Galphao binding; actives lie on both sides | response (percent of control binding), % at 10 µM | actives 0.34% (n = 220,000) | AID 1423; in the data active = response below about 60% or above about 140%; inactive = in between;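 note: Galphao activated as the GDP aluminium fluoride complex binding bead-coupled RGS8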
RGS16-Gao = RGS16-Galphao interaction regulator (human) | AID 1441 | binding response (% of control), % at 10 µM | bead-based flow cytometry RGS16-Galphao binding, fluorescence; actives lie on both sides | O15492+P09471 | actives 0.38% (n = 220,000);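 note: Galphao activated by GDP with aluminum fluoride before binding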
RGS7-Gao reg = human RGS7-Galphao interaction regulation. Multiplexed bead flow cytometry, RGS7-Galphao binding; actives lie on both sides. binding response (% of control), % at 10 µM. actives 0.35% (n = 220,000). AID 1439; in the data active = binding response below about 49% or above about 150%; inconclusive = no clear call, values can overlap the other calls; inactive = in between;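 note: fluorescent Galphao held in activated GDP-AlF4 state binding bead-coupled RGS7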
RGS4-Gao HTS = RGS4-Galphao interaction regulator (human); multiplexed bead flow cytometry, RGS–Galpha-o binding; actives 99% (n = 1,600); RGS4–Galpha-o binding response, % at 10 µM; shares compounds with RGS16-Gao; AID 1504;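 note: fluorescently labeled Galpha-o bound to GDP with aluminium fluoride binding biotinylated RGS beads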
Biotin-avidin = biotin-avidin bead binding disruption counter-screen; shares compounds with RGS16-Gao; streptavidin beads, fluorescein-biotin binding, flow cytometry; inhibition, % at 10 µM; 1,700 tested, under 10 active; AID 1783;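 active = inhibition above 50%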;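 note: median green fluorescence of gated singlet beads compared with DMSO control wells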
RGS8-Gao single = confirmation of regulators of human RGS8-Galphao interaction | shares compounds with RGS16-Gao | actives 3% (n = 1,700) | binding response (% of control), % at 10 µM | AID 1836 | bead-based flow cytometry RGS8-Galphao binding, fluorescence; actives lie on both sides; in the data active = binding response below about 72% or above about 130%; inactive = in between;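 note: Galphao activated as GDP AlF4 complex before binding bead RGS8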
RGS7-Gao confirm = RGS7-Galphao interaction regulation, single point confirmation; shares compounds with RGS16-Gao; AID 1837; bead-based flow cytometry RGS7-Galphao binding; actives lie on both sides; actives 7.8% (n = 1,700); response (percent of control binding), % at 10 µM; in the data active = response below about 75% or above about 130%; inactive = in between;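 note: fluorescent Galphao activated with GDP and aluminum fluoride binding bead-coupled RGS7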
RGS16-Gao single = RGS16-Galphao interaction regulation, single point confirmation; shares compounds with RGS16-Gao; bead-based flow cytometry, RGS16-Galphao binding; actives lie on both sides; response (% of control binding), % at 10 µM; actives 4% (n = 1,700); in the data active = response below about 74% or above about 130%; inactive = in between;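 note: Galphao activated as the GDP aluminium fluoride complex binding bead-coupled RGS16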
RGS4-Gao single = RGS4-Galphao interaction regulation, single point confirmation. RGS4-Galphao binding, multiplexed bead flow cytometry; actives lie on both sides. binding response (% of control), % at 10 µM. actives 4% (n = 1,700). AID 1840. shares compounds with RGS16-Gao; in the data active = binding response below about 74% or above about 130%; inactive = in between
RGS19-Gao single = RGS19-Galphao interaction regulation, single point confirmation. actives 5% (n = 1,700). bead-based flow cytometry RGS19-Galphao binding; actives lie on both sides. response (percent of control binding), % at 10 µM. AID 1841. shares compounds with RGS16-Gao; in the data active = response below about 50% or above about 160%; inactive = in between
Target sequence (P09471 whole entry, looked up): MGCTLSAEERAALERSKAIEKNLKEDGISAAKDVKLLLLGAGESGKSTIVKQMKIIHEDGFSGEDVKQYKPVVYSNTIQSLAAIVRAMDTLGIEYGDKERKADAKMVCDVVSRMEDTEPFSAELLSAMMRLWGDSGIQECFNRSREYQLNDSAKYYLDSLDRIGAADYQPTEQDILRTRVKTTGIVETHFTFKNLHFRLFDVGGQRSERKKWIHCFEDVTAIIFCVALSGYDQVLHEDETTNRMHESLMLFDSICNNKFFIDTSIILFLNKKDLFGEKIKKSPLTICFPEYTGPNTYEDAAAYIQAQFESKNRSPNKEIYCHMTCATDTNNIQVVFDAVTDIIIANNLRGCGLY
Target sequence (P49795 whole entry, looked up): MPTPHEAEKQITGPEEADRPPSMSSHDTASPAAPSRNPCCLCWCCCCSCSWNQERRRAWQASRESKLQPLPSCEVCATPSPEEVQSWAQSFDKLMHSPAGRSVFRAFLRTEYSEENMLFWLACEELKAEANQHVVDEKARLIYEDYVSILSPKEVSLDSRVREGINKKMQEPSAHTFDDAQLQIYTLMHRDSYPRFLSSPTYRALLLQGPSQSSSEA
A number is an active result; – = inactive; ? = inconclusive; · = not tested or not shown; [ ] = dose if it differs, or a comment. Unless noted, the rule behind the calls is not given here.

SMILES	GSH bead fluor	Avidin fluor	RGS4-Gao reg	RGS8-Gao reg	RGS16-Gao	RGS7-Gao reg	RGS4-Gao HTS	Biotin-avidin	RGS8-Gao single	RGS7-Gao confirm	RGS16-Gao single	RGS4-Gao single	RGS19-Gao single
O=[N+]([O-])c1cccc(/C=N/n2c(COc3ccccc3)n[nH]c2=S)c1	–	–	–	–	271.6[activator]	–	117.9	–	–	–	–	–	–
O=C(CSC(=S)N1CCCCC1)Nc1ncc2c(n1)CC(c1ccco1)CC2=O (stereo not drawn)	·	–	181.0[activator]	143.9[activator]	–	?	·	–	–	–	–	–	–
CC(=O)c1ccc(N2CCN(C(=O)c3ccc(Cn4c(=S)[nH]c5ccc(N6CCOCC6)cc5c4=O)cc3)CC2)cc1	–	–	–	–	–	–	·	·	·	·	·	·	·
COc1ccc(-c2cc(C(F)(F)F)nc(S(=O)(=O)CCCC(=O)Nc3cccnc3Cl)n2)cc1OC	–	–	–	–	–	–	·	·	·	·	·	·	·
O=C(NCc1ccccc1)C1CCN(S(=O)(=O)N2CCOCC2)CC1	–	–	–	–	–	–	·	·	·	·	·	·	·
O=C(CSC1CC(=O)N(c2ccc(C(=O)O)cc2)C1=O)Nc1ccc(Cl)cc1 (stereo not drawn)	–	117	–	–	–	241.4[activator]	123.5	–	–	–	–	–	–
NC(CC(=O)O)c1ccc(Br)cc1 (stereo not drawn)	–	–	–	–	178.7[activator]	–	106.5	–	–	–	–	–	–
CC(=O)c1c(C(C)=O)c(C)n(NC(=O)c2ccc(Cl)cc2)c1C	–	71	194[activator]	–	–	163[activator]	·	–	–	–	–	–	–
CCNC(=O)Cn1c(=O)c(=O)n(Cc2ccccc2)c2ccc(Cl)cc21	–	57	161.9[activator]	–	242.6[activator]	171.0[activator]	·	–	–	–	–	–	–
CCOC(=O)C(CSCc1ccccc1)NC(=O)OC(C)(C)C (stereo not drawn)	–	–	–	–	-919.8	–	92.8	·	·	·	·	·	·
CC(=O)O/N=C1\C(=O)N(Cc2ccc(C)cc2)c2ccccc21	–	–	–	58	–	–	76	·	·	·	·	·	·
O=C1Cc2cc(CCN3CCN(c4nsc5ccccc45)CC3)c(Cl)cc2N1	–	–	–	–	–	–	·	·	·	·	·	·	·
O=C(Nc1ccc(Nc2ccncc2)cc1)c1ccc(Nc2ccnc3ccc([N+](=O)[O-])cc23)cc1	·	–	24.3	59.1	–	?	·	–	–	–	–	–	–
CC(C)CNC(=O)NC(=O)COC(=O)c1ccccc1Sc1ccc(C(F)(F)F)cc1[N+](=O)[O-]	–	–	–	–	–	–	·	·	·	·	·	·	·
NS(=O)(=O)c1ccc(NC(=O)c2ccc(-c3ccccc3)cc2)cc1	–	–	–	–	–	–	·	·	·	·	·	·	·
O=C(CP(=O)(c1ccccc1)c1ccccc1)Nc1nc2ccc(Cl)cc2s1	·	–	–	–	–	?	·	·	·	·	·	·	·
CC(=O)N=c1sc2ccccc2n1C	–	–	–	–	–	–	·	·	·	·	·	·	·
O=C(O)CN1CCCCC1	–	–	–	–	–	–	·	·	·	·	·	·	·
O=C(/C(C=Nc1cccc(C(F)(F)F)c1)=C(/O)c1ccco1)C(F)(F)F	–	–	–	–	2.5	–	86.6	–	–	–	–	–	–
O=C1/C(=C\c2ccc(-c3ccccc3[N+](=O)[O-])o2)C(c2ccccc2)=NN1c1ccccc1	–	–	-5.8	14.3	-1.8	7.8	·	–	–	–	–	–	–

From PubChem
